This note sets out measurements from PubChem BioAssay AID540308 (The Scripps Research Institute Molecular Screening Center, 2011).

Hit rate of the full screen: of about 360,000 compounds, about 3,500 (0.97%) were called active.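 How the source made its calls: active means activation above a per-plate cutoff, the mean activation of sample wells on that plate plus 3 SD (cut at about 8% in these data); inactive means the rest.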 Shown is part of a subset that was picked to be rich in actives.

The target in the test is Melanocortin receptor 4 (Homo sapiens) (UniProt P32245). Nature of the test: MC4R agonists recruiting beta-arrestin, primary screen, cell-based, luminescence, agonist arm of biased-ligand search (AID 540308). Conditions: U2OS MC4R beta-arrestin complementation, at 8.9 µM, stronger effect = higher value, percent of melanotan II response, DMSO zero.
Sequence of Melanocortin receptor 4 (Homo sapiens) (P32245 whole entry, looked up): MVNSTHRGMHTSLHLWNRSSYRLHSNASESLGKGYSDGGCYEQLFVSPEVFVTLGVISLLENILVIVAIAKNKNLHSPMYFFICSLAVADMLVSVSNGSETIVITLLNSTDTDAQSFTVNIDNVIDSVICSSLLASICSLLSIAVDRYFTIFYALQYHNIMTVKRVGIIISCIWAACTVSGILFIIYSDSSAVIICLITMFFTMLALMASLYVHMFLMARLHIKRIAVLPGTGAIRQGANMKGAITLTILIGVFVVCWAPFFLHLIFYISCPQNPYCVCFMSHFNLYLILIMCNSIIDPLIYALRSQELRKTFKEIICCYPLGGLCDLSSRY
Turning to `O=C(CCCn1c(SCC(=O)c2ccc(F)cc2)nc2ccccc2c1=O)NCc1ccco1`, the activation is 29.6% (active).
On to `Cc1ccc(C)c(N2CCN(S(=O)(=O)c3c(C)[nH]c(C)c3C(=O)N3CCCC3)CC2)c1`, for which the activation was -0.89% (inactive).
Take `CC(=O)c1cccc(-c2cnc3c(NC=O)cc(-c4ccc(N5CCN(C)CC5)cc4)cn23)c1`: the activation was -0.45% (inactive).
With `O=C(CSc1cccc2cccnc12)N/N=C/c1cccnc1`, the activation is -5.02% (inactive).
`COc1ccc2oc(-c3cccc(NC(=O)CSc4ccc(Cl)cc4)c3)nc2c1`: the activation is 5.84% (inactive).
The result for `COc1ccc(C(N)c2csc(NC(=O)Nc3cccc(C(F)(F)F)c3)n2)cc1` (configuration not stated) reads 9.99% (active); that for `CCCCN(C=O)c1c(CC)nc2c(OCCC3CCCCC3)cccn12`, -0.53% (inactive); that for `COc1ccc2ccccc2c1CNc1nnnn1C`, -2.85% (inactive).
As to `COc1ccc(-c2cc(NC(C)=O)c3ncc(-c4cc(OC)c(OC)c(OC)c4)n3c2)cn1`, the activation is -0.61% (inactive).
With `COc1ccc2sc(-c3ccc(S(C)(=O)=O)cc3)c(-c3ccc(C(N)=O)cc3)c2c1`, the activation was 0.87% (inactive).
Take `Cn1c(Nc2ccc(F)cc2)nc2cc(-c3ccsc3)sc2c1=O`: the activation was 2.85% (inactive).
Next, `O=C(Nc1ccccc1)c1ccccc1Br`: 0.3% (inactive); `Cn1c(=O)c2cc(NC(=O)NCCc3cccs3)ccc2n1Cc1cccc(C(F)(F)F)c1`: -0.26% (inactive).
With `O=C(O)c1cscn1`, the activation is -0.73% (inactive).
As to `COc1ccc(Nc2oc(-c3ccccc3Cl)nc2C#N)cc1`, the activation was 13.3% (active).
On to `Cc1ccc(C(=O)Nc2c(C#N)c(C)c(C)n2Cc2ccccc2)cc1`, for which the activation was 0.7% (inactive).
In the case of `O=C1/C(=C\c2ccccc2Cl)SC(=S)N1CCC(=O)N1CCCc2ccccc21`, the activation is -0.74% (inactive).
The result for `Cc1ccc2[nH]cc(CCNC(=O)c3ccc([N+](=O)[O-])cc3)c2c1` reads -2.01% (inactive); that for `CC(C)(C)C(=O)Nc1ccc(C(=O)N/N=C/c2ccccc2OC(=O)c2ccc(Cl)cc2Cl)cc1`, -0.61% (inactive); that for `O=C(Nc1ccc(N2CCOCC2)cc1)c1cccc2c(-c3ccc(F)c(F)c3)coc12`, 3.52% (inactive).
With `Cc1ccc(C2(C(F)(F)F)N=C3Sc4cc(C)cc(C)c4N3C(=O)N2)cc1` (configuration not stated), the activation was -0.99% (inactive).
Turning to `OC[C@@H]1CN(Cc2ccc(Cl)cc2)C[C@H](n2cnc3c(NCc4ccncc4)ncnc32)O1`, the activation was 0.2% (inactive).
Take `COc1ccc(OC)c(NC(=O)c2cc(-c3cc(F)ccc3OCC3CCCO3)n[nH]2)c1` (configuration not stated): the activation is 2.25% (inactive).
The result for `CCNC(=O)C1(C)CCCN(C(=O)c2c(C)noc2C)C1` (configuration not stated) reads 0.77% (inactive).
For the compound `O=C(CN1CCOCC1)N/N=C/c1ccc(-c2ccc(Br)cc2)o1`, the activation was -3.54% (inactive).
Next, `Cc1cc(OCc2cc(C(=O)NCc3cc(C(C)C)no3)no2)cc(C)c1Cl`: 10% (active); `CCc1nc2ccc(C(=O)N3CCN(S(=O)(=O)CC)CC3)cn2c1N(C=O)CCC(C)C`: -1.41% (inactive).
Next, `COc1cc(CNc2ncnc3c2ncn3[C@H]2CN(Cc3cccs3)C[C@@H](CO)O2)cc(OC)c1OC`: 1% (inactive).
Next, `CC(=O)c1cccc(-c2cnc3c(NC=O)cc(-c4cccc(C(=O)N(C)C)c4)cn23)c1`: 6.06% (inactive).
`CC1(C(=O)Nc2cccnc2)Cc2c(-c3ccccc3)ccnc2O1` (configuration not stated): the activation is -1.27% (inactive).
As for `COc1ccc(Cc2nnc(NC(=O)c3cc(OC)c(OC)c(OC)c3)s2)cc1OC`, the activation was 0.62% (inactive).
Next, `CC(C)CN1CCC1(C)C(=O)Nc1ccc(OC(F)F)cc1` (configuration not stated): 0.55% (inactive); `CCCCCCCCCCOC(=O)Cn1c(COc2ccc(C)cc2)[n+](C)c2ccccc21`: 16.7% (active); `COc1ccc(NC(=O)C2Cc3c(-c4ccc(Cl)cc4)ccnc3O2)cc1` (configuration not stated): 2.27% (inactive).
The result for `CC(=O)Nc1ccc(OC(=O)COc2ccc(Br)cc2)cc1` reads -0.49% (inactive).
The result for `CC(=O)N(CN1C(=O)C2CC=CCC2C1=O)c1cccc(Cl)c1` (configuration not stated) reads -0.75% (inactive).
Regarding `COc1ccc(Cn2c(C)c(C)c(C#N)c2NC(=O)Nc2ccc(F)cc2)cc1`, the activation was 9.65% (active).
`COc1ccc(-c2cc(NC=O)c3ncc(-c4cc(OC)c(OC)c(OC)c4)n3c2)c(OC)c1`: the activation was 7.55% (inactive).
The result for `CCCCOC(=O)c1[nH]c(C)c(C(=O)OC)c1C` reads -0.04% (inactive); that for `COC(=O)c1ccccc1NC(=O)CSc1nnnn1C`, -1.06% (inactive).
Next, `N#Cc1ccc(-c2ccc3nccn3c2)cc1`: -0.91% (inactive); `CC(C)(C)OC(=O)N1CCC(NC(=O)c2[nH]cnc2C(=O)N[C@@H](Cc2ccccc2)C(=O)OCc2ccccc2)CC1`: 17.8% (active); `CC(C)Nc1nc(NCCOc2ccccc2Cl)c2sccc2n1`: -1.08% (inactive).
Regarding `Cc1ccc(NC(=O)c2ccco2)cc1`, the activation was -2.18% (inactive).
In the case of `CSc1ccc(/C=N/NC(=O)c2cccc(Cl)c2)cc1`, the activation was 1.13% (inactive).
The result for `COc1ccc(OC)c(C(O)c2ncc(-c3cccc(C(F)(F)F)c3)[nH]2)c1` (configuration not stated) reads -1.84% (inactive); that for `Cc1cccc(NC(=O)CN2CCN(CC(=O)NCC3(N4CCCCC4)CCCCC3)CC2)c1C`, -0.84% (inactive).
Next, `CC1(C(=O)NS(=O)(=O)c2cccc(F)c2)CCN1C(=O)c1cccc2ccccc12` (configuration not stated): -0.68% (inactive); `Fc1ccccc1/C=N/Nc1cc(N2CCCCC2)ncn1`: 12.1% (active); `N#CC(=C1CCCC1)c1nc(-c2ccc(Cl)cc2)cs1`: -1.29% (inactive).
`COc1ccc(C(=O)c2oc3ccc(Br)cc3c2NC(C)=O)cc1`: the activation was 11.7% (active).
Next, `N#C/C(=C\c1cccnc1)C(=O)Nc1ccc(SC(F)F)cc1`: -1.77% (inactive).
The result for `Cc1ccc(S(=O)(=O)N(C)CC(=O)OCC(=O)Nc2ccccc2)cc1` reads -2.23% (inactive).
The result for `COc1ccc(NC(=O)C2=C(C)NC(=O)NC2c2ccccc2[N+](=O)[O-])cc1` (configuration not stated) reads -2.18% (inactive).
As for `Cc1ccc(NC(=O)CCNS(=O)(=O)c2ccc3c(c2)oc(=O)n3C)cc1C`, the activation is -0.21% (inactive).
The result for `COc1ccc(C(=O)n2nc(-c3ccc(Cl)cc3)nc2N)cc1OC` reads 0.74% (inactive).
Take `CCNC(=O)C1CCCN(C(=O)c2cc(F)ccc2C)CC1` (configuration not stated): the activation is 1.6% (inactive).
The result for `COc1ccc(S(=O)(=O)NC(=O)C2(C)CCN2C(=O)COc2ccc(Cl)cc2)cc1` (configuration not stated) reads -1.47% (inactive).
Next, `O=C(CCl)N(Cc1cccc([N+](=O)[O-])c1)c1cccc(Cl)c1`: 20.4% (active); `Cc1nc2c(OCC(=O)C(C)(C)C)cccn2c1N(C)Cc1cccs1`: -0.1% (inactive); `CC1(C(=O)NS(=O)(=O)c2ccc(C#N)cc2)CCN1C(=O)CC1CCCC1` (configuration not stated): -0.26% (inactive).
Next, `CCCC(=O)N1CCC1(C)C(=O)NCc1ccc(SC)cc1` (configuration not stated): -2.08% (inactive); `CC(C(=O)Nc1ccc(O)c(C(=O)O)c1)N1C(=O)/C(=C/c2cccs2)SC1=S` (configuration not stated): -1.84% (inactive); `Oc1c(Br)cc(/C=N/NC(=S)NCC2CCCO2)cc1Br` (configuration not stated): -1.36% (inactive).
In the case of `COc1cccc(C(NC(C)=O)c2nc(-c3cnc4ccccc4c3)cs2)c1` (configuration not stated), the activation was -2.35% (inactive).
Next, `Cc1ccc(Nc2nnc(SCC(=O)c3cc4ccccc4o3)s2)cc1C`: 11% (active); `CCOc1cc(/C=N/NC(=O)OC)ccc1OCCSc1ccc(Cl)cc1`: 4.19% (inactive).
The result for `COc1cncc(-c2cnc3sc(NCCc4ccccn4)nn23)c1` reads -0.85% (inactive).
Turning to `NC(Cc1ccc(F)cc1)c1csc(Nc2nncc3ccccc23)n1` (configuration not stated), the activation is 6.94% (inactive).
The result for `CCOC(=O)C1=C(O)/C(=C/c2ccc(OCC(=O)Nc3ccc(C)cc3)cc2)N=C1C` reads 16.8% (active); that for `OC(c1ccc(F)cc1)c1ncc(-c2cccc(C(F)(F)F)c2)[nH]1` (configuration not stated), 1.88% (inactive).
For the compound `COc1ccc(OCC(=O)Nc2ccc(N3CCC(C)CC3)cc2)cc1`, the activation is 10.2% (active).
The result for `COC(=O)CSc1nnc(-c2cccnc2)o1` reads -1.17% (inactive); that for `O=C(N/N=C/c1ccc(OC(=O)c2ccccc2Cl)cc1)c1ccc(O)cc1`, 13.4% (active).
For `CCS(=O)(=O)Nc1cccc(-c2cc(-c3ccccc3)c3cc(C)ccc3n2)c1`, the activation is 8.87% (active).
Next, `CCn1c(CNC(=O)c2ccco2)nnc1SCC(=O)Nc1cccc(F)c1`: 2.05% (inactive); `CCOc1ccc(/C=N/NC(=O)C(C)Sc2ccccn2)cc1OCC` (configuration not stated): 2.39% (inactive); `O=C(NCCc1ccc(Cl)cc1Cl)c1cc([N+](=O)[O-])c[nH]c1=O`: -2.62% (inactive).
Next, `CCc1nnc(NC(=O)CSCc2cc(=O)n3cc(C)sc3n2)s1`: -1.4% (inactive); `O=C(c1cc(-c2cccc(O)c2)on1)N1CCc2ccccc2C1`: 11.5% (active); `COc1ccc(CN(Cc2ccc(OC)cc2)C(=O)c2cccs2)cc1`: -3.4% (inactive).
Next, `O=C(NCCCNC(=O)c1ccccc1Cl)c1cnccn1`: 0.85% (inactive).
In the case of `CCCNC(=O)C1(C)CCN1C(=O)Cc1ccc(-c2ccccc2)cc1` (configuration not stated), the activation is -0.78% (inactive).
The result for `COc1ccc2sc(-c3ccc(S(C)(=O)=O)cc3)c(C#Cc3cncn3C)c2c1` reads 35.2% (active).
The result for `COc1cccc(-c2cc(NC(C)=O)c3ncc(-c4cccc(C(C)=O)c4)n3c2)c1` reads 3% (inactive); that for `OC(c1cc(Cl)cc(Cl)c1)c1ncc(-c2ccccc2C(F)(F)F)[nH]1` (configuration not stated), -0.63% (inactive).
The result for `O=C(CCCN1C(=O)/C(=C\c2ccco2)SC1=S)Nc1cccc2ccccc12` reads 13.9% (active).
On to `COc1ccc(C(C)C)cc1-c1ccc2nncn2c1`, for which the activation was 0.08% (inactive).
As for `CCc1ccc(Nc2ncc3c(n2)CC(c2ccco2)CC3=O)cc1` (configuration not stated), the activation was 9.92% (active).
The result for `O=C(CCN1CCCCC1)N=Nc1c(O)[nH]c2ccccc12` reads -1.11% (inactive); that for `CCOC(=O)c1cccc(NC(=O)c2ccc(F)cc2F)c1`, -1.66% (inactive).
Turning to `CC(=O)c1sc(NC(=O)CCCOc2ccccc2C)nc1C`, the activation was 9.6% (active).
